The values that follow come from PubChem BioAssay AID504690 (Sanford-Burnham Center for Chemical Genomics, 2011).

The structures appear in SMILES notation. The campaign covered roughly 350,000 compounds. About 2,700 (0.77%) were called active. Shown is part of a subset that was picked to be rich in actives. Unmarked numbers belong to inactive results.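 The calls were made as follows: active = inhibition reaching at least a set limit at 20 µM in the primary screen (cut at about 59% in these data); inactive = the rest.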

In this assay the test system is glucose-6-phosphate dehydrogenase-6-phosphogluconolactonase (Plasmodium falciparum 3D7). Briefly: PfG6PD enzyme inhibitors, primary screen, biochemical, fluorescence intensity, uHTS (AID 504690).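 Also: 0% = DMSO wells with substrate and 100% = DMSO wells lacking glucose-6-phosphate.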 The settings on record: PfGluPho enzyme, NADPH resazurin-diaphorase fluorescence; at 20 µM; hits give high values. (The colour change of resazurin is a common sign of viable cells or microbes.)
For `CCOC(=O)C1(CCOc2ccccc2)CCN(C(=O)c2cncs2)CC1`, the inhibition (as a rule, the drop in the measured response relative to a control, in per cent) was -8.03%.
To `CSc1ccc(S(=O)(=O)N2CCC(C(=O)NCc3ccncc3)CC2)cc1` belongs -30.2%; to `Cc1ccc2nnn(Cc3cccc(C(C)(C)C)c3O)c2c1`, 4.75%.
In the case of `C=CC(=O)Nc1ccc(Nc2ccnc(Nc3ccc(N4CCN(C)CC4)cc3)n2)cc1`, the inhibition was 77.4% (active).
With `NC(=O)CSc1nnc(NC(=O)c2ccc(Br)o2)s1`, the inhibition was 21.1%.
As for `Nc1ccccc1SC(C[N+](=O)[O-])c1ccccc1` (stereo not drawn), the figure is 79.5% (active); as for `O=C(Cn1nc(C(=O)O)c2ccccc2c1=O)Nc1ccc(F)cc1`, -5.5%; as for `CCCC[C@H]1COCCS(=O)(=O)N1Cc1cccc(Cl)c1`, 14%.
To `CC[C@]12c3[nH]c4cc(CCC(=O)N(C)C)ccc4c3CCN1C(=O)[C@@H](CC(=O)NCC13CC4CC(CC(C4)C1)C3)C[C@@H]2C(=O)N1CCN(C(=O)C2CC2)CC1` belongs 0.29%; to `CNC(=O)c1sc(Nc2ccc(OCc3ccccc3)cc2)nc1C`, 19.4%.
As for `CCOC(=O)C1CCN(Cc2c(C(=O)N3CCOCC3)nc3c(C)cccn23)CC1`, the figure is -12.6%; as for `Cc1ccnc(-n2sc3ccccc3c2=O)n1`, 97% (active).
In the case of `C=CCOc1ccc(C(=O)Nc2ccccc2C(=O)N2CCCC2)cc1`, the inhibition is 15.3%.
Take `CSc1ccc(CCNC(=O)C2CCN(c3nnc(-n4cccc4)s3)CC2)cc1`: the inhibition is -2.74%.
Regarding `CN(Cc1nc(-c2cnccn2)no1)Cc1n[nH]c2c1CCCCC2`, the inhibition is -10.5%.
For `CCOC(=O)CSc1nnc(NC(=O)c2cccc(S(=O)(=O)N3CCCCC3)c2)s1`, the inhibition was -28.5%.
As for `COc1cc(OC)c(C(=O)Nc2ccccc2-c2ccccc2)cc1OC`, the figure is 6.28%; as for `CN1CCN(c2nc(Nc3ccc(O)cc3)nc3ccccc23)CC1`, 3.52%.
Consider `N=c1n(Cc2ccc(Cl)cc2)c2ccccc2n1CC(O)c1ccco1` (stereo not drawn), for which the inhibition was 8.27%.
To `O=C(CSc1nnc(SCc2ccc(Cl)cc2)s1)N/N=C/c1ccccc1Cl` belongs 75.1% (active); to `O=C(COC(=O)c1ccc([N+](=O)[O-])o1)NC12CC3CC(CC(C3)C1)C2`, 23.2%.
Regarding `COc1ccc([N+](=O)[O-])cc1N(CC(O)Cn1nnc2ccccc21)S(=O)(=O)c1ccc(C)cc1` (stereo not drawn), the inhibition is -4.47%.
As for `COCCNC(=S)Nc1cc(S(=O)(=O)N2CCOCC2)ccc1N1CCCCC1`, the figure is 76.4% (active); as for `COc1ccccc1CN1CC(C(=O)NCCc2cn[nH]c2)CCC1=O` (stereo not drawn), -1.62%; as for `Nc1cccc2c1C(=O)N(Cc1nnc(-c3ccccc3Br)o1)C2=O`, -11.2%.
As for `O=C(NC1CCc2ccccc21)C12CN(Cc3ccccc3)CC1C(c1cccc([N+](=O)[O-])c1)=NO2` (stereo not drawn), the figure is 3.16%; as for `Cn1c(-c2ccco2)nc2cc3ccccc3cc21`, 60.5% (active).
To `Cc1ccnc(SC2CC(=O)N(c3ccccc3)C2=O)n1` (stereo not drawn) belongs -11.7%.
Turning to `CC(C)C(c1nnnn1C1CCCC1)N1CCN(c2ccccc2F)CC1` (stereo not drawn), the inhibition was 1.8%.
To `O=C(CNS(=O)(=O)c1ccc(Br)s1)N1CCN(C(=O)c2ccco2)CC1` belongs -12.2%.
Take `CCOc1ccc(/C(O)=C2\C(=O)C(=O)N(c3ccc(OC)cc3)C2c2ccccc2[N+](=O)[O-])cc1` (stereo not drawn): the inhibition is -3.26%.
Regarding `O=C(Nc1nncs1)c1cccc(S(=O)(=O)N2CCCCC2)c1`, the inhibition was -40.8%.
`COc1cccc(-n2c(=S)sc3c(=O)n(-c4ccccc4C)c(SCC(=O)O)nc32)c1`: the inhibition is -2.42%.
To `CC(=O)Nc1nc2c(s1)C(=O)NCC(C)(C)C2` belongs -8.85%.
On to `CCOC(=O)Cc1ncccc1C(=O)Nc1ccc(OC(F)(F)F)cc1`, for which the inhibition was -20.5%.
To `O=C(CC1Oc2ccccc2NC1=O)NCCCN1CCN(Cc2ccccc2)CC1` (stereo not drawn) belongs 17.8%; to `CCOC(=O)C1CCCN(CCSc2ccc(C)cc2)C1` (stereo not drawn), -1.97%; to `COc1cc(C2CC(=O)N3CN(Cc4ccccc4)CSC3=C2C#N)ccc1OCc1ccccc1` (stereo not drawn), 61.5% (active).
On to `O=C(NCCOc1ccccc1)c1ccccc1F`, for which the inhibition was -13.3%.
Consider `O=C(Nc1ncccc1O)c1ccc(C(=O)c2ccccc2)cc1`, for which the inhibition was -5.63%.
With `CCOC(=O)C(NC(=O)CC(C)C)(Nc1sc2c(c1C(N)=O)CCCC2)C(F)(F)F` (stereo not drawn), the inhibition is -8.45%.
For `COc1ccc(Cl)cc1-n1c(=S)sc2c(=O)n(-c3ccc(F)cc3)c(SCC(=O)O)nc21`, the inhibition is 86.6% (active).
As for `C#CCOCCOCCOCCNc1nc(N2CCN(C(=O)Cn3cc(CCO)nn3)CC2)nc(N2CCN(C(=O)[C@H](CCCCN)n3cc(CCCC)nn3)CC2)n1`, the figure is 6.73%; as for `CC12CCCCC1=CC(=O)CC2` (stereo not drawn), 10.3%.
As for `CCC(=O)N1CCC(C(N)=O)(N2CCCCC2)CC1`, the figure is -1.08%; as for `CC(C)(C)NC(=O)COc1ccc(CNc2ccc3[nH]c(=O)[nH]c3c2)cc1`, 94.7% (active).
To `COc1ccccc1C(=O)N/C(=C/c1ccco1)C(=O)Nc1ccc(C(=O)O)cc1` belongs 7.16%; to `CNN/C(N=Cc1ccc([N+](=O)[O-])s1)=N\S(=O)(=O)c1cc(C)c(Cl)cc1SCc1ccccc1`, 5.23%; to `Cc1ccc(/C=C/C(=O)Nc2cc(S(=O)(=O)N3CCCCCC3)ccc2OCC(F)(F)F)o1`, 35.9%.
Turning to `CN1CCN(CCCCOc2ccccc2-c2ccccc2)CC1`, the inhibition was 5.8%.
With `CCn1nnc2cc(C(=O)Nc3ccc(C(=O)OC(C)C)cc3)ccc21`, the inhibition is 22.8%.
To `O=C(NCc1ccccc1)C1CCCN(S(=O)(=O)c2cccs2)C1` (stereo not drawn) belongs 3.61%; to `COc1ccc(Nc2ncc(F)c(N3CCOCC3)n2)cc1`, -2.57%.
As for `CC(C)n1cnc2c(NCc3ccccc3)cc(OCC3CCN(C)CC3)cc21`, the figure is 65.4% (active); as for `Cc1ccc(S(=O)(=O)N2CCN(C(=O)CSc3cc(C)ccc3C)CC2)c(C)c1`, 13.7%; as for `CC(Sc1nnc(COc2ccccc2)n1-c1ccccc1)C(=O)O` (stereo not drawn), -12.2%.
As for `O=C(NCCc1ccccc1)C(=O)NCC1OCCN1S(=O)(=O)c1cccs1` (stereo not drawn), the figure is -3.06%.
For `O=S(=O)(NCC1CCCO1)c1ccc2ccccc2c1` (stereo not drawn), the inhibition is -2.51%.
To `COCCNC(=O)NC(=O)COC(=O)C1(c2ccc(Cl)cc2)CC1` belongs 8.76%; to `Cc1cccc(C)c1NC(=O)C1CCCN1C(=O)OC(C)(C)C` (stereo not drawn), -0.36%; to `Cc1ccc(NC(=O)Cn2sc3ccccc3c2=O)cc1`, 125% (active).
To `CC(=O)Nc1ccc(CC#N)cc1` belongs -8.66%; to `O=C(Nc1ccccc1C(=O)N1CCOCC1)C1CCC(=O)N1C1CCCC1` (stereo not drawn), -1.14%.
As for `Cc1ccc(OCC(=O)NC(C)c2ccccc2)c([N+](=O)[O-])n1` (stereo not drawn), the figure is -11.2%.
For `COCCN1C=C2C(=O)C(C)(OC(=O)C3CCCC3)C(=O)C=C2C=C1c1ccsc1` (stereo not drawn), the inhibition was 72.5% (active).
To `Cc1csc2ncc(C(=O)N(Cc3ccccc3)c3ccccn3)c(=O)n12` belongs -14.5%.
Take `NC(=O)c1c(Nc2nc3c(F)cccc3s2)sc2c1CCCC2`: the inhibition is 63.4% (active).
As for `CC(=O)c1cccc(NC(=O)COc2ccc(S(=O)(=O)N3CCOCC3)cc2)c1`, the figure is 3.48%; as for `COc1ccc(COC(=O)c2ccc(Cl)c(S(=O)(=O)N3CCOCC3)c2)cc1F`, 20.9%; as for `Cc1ccc(-n2c(N)c(C(=O)N3CCOCC3)sc2=S)c(C)c1`, -1.21%.
Consider `O=C1NC(=Nc2ccc(Cl)cc2)SC1Cc1cccc(Cl)c1Cl` (stereo not drawn), for which the inhibition is -30.1%.
In the case of `O=C(COC(=O)CN1C(=O)C2CCCCC2C1=O)Nc1ccc(F)c(F)c1F` (stereo not drawn), the inhibition was 14.5%.
Take `Oc1c(CN2CCOCC2)ccc(CN2CCOCC2)c1O`: the inhibition was 91.2% (active).
Turning to `O=C(N/N=C/c1cccc(Br)c1)c1ccc(N2CCCC2=O)cc1`, the inhibition is 9.79%.
Take `O=C(N/N=C/c1ccccn1)C12CC3CC(CC(C3)C1)C2`: the inhibition was -7.42%.
On to `CCOC(=O)C1=C(c2ccc(OC)cc2)C(=O)c2ccccc2C1=O`, for which the inhibition was 101% (active).
With `CC(C)[C@H](NC(=O)N1CCn2c1nc1ccccc12)C(=O)NCc1ccc2c(c1)OCO2`, the inhibition was 20.7%.
On to `CCC1(CC)NC(=O)N(CC(=O)OCC(=O)Nc2ccc(C(F)(F)F)cc2)C1=O`, for which the inhibition is 3.64%.
Take `O=C(COc1ccccc1)Nc1nonc1NC(=O)COc1ccccc1`: the inhibition was 71.2% (active).
On to `Cc1cc(C)c2[nH]c(=O)c(CN(Cc3ccccc3)C(=S)NCCCN(C)C)cc2c1`, for which the inhibition is -9.85%.
Consider `O=C(NCC1CCCO1)c1cc2c(s1)CCCC2` (stereo not drawn), for which the inhibition is 14%.
For `COCC(=O)N(C)C[C@H]1Oc2cc(Br)ccc2S(=O)(=O)N([C@H](C)CO)C[C@H]1C`, the inhibition was -15.7%.
As for `NC1=CC(=O)C(=O)c2cccnc21`, the figure is 51.8%; as for `COc1ccccc1CCCNC(=O)C1CCC(=O)N(CCN2CCOCC2)C1` (stereo not drawn), -4.18%.
As for `O=c1c2c(nc3cc(-c4cccc(Cl)c4)[nH]n13)CCCC2`, the figure is 75% (active); as for `CCC(C)NCCOCCOc1ccc(Br)cc1C` (stereo not drawn), -3.69%.
To `CC1CCCN(C(=O)Cn2c(=O)oc3cc(S(=O)(=O)N4CCCCC4C)ccc32)C1` (stereo not drawn) belongs -4.91%.
Turning to `COc1ccc2oc(=O)cc(CN3CCOCC3)c2c1`, the inhibition is -5.99%.
As for `O=C(CSc1cccc2cccnc12)N/N=C/c1cccnc1`, the figure is 63.5% (active); as for `COc1ccc(-c2nnc(-c3ccc4ccccc4c3)o2)cc1`, 15.1%.
`O=C(CN1CCN(c2ccc(F)cc2)CC1)Nc1cccc(C(F)(F)F)c1`: the inhibition is 12.7%.
To `CCn1c(SCC(=O)Nc2sc(C)c(C)c2C#N)nnc1C1CC1` belongs 13.8%; to `CCOc1ccc(NC(=O)c2cc(C)nc3ccccc23)cc1`, 6.27%.
